# Data from the antibiotic and cytotoxicity screens of Wong et al. (2023).
# Hit rate of the full screen: of about 39,000 compounds, about 1,500 (3.8%) were called active. The full list was thinned out, with actives kept by preference.
# Tested on: HSkMC (human skeletal muscle cells)
# Experiment: cytotoxicity call (relative viability < 0.9)
# Details: 10 µM
row,Compound,cytotoxicity call
1,O=C(C[C@@H]1C=C[C@@H](NC(=O)c2cccc(F)c2)[C@H](CO)O1)NCCN1CCCC1,inactive
2,Cc1ccc(S(=O)(=O)Nc2ccc3c(c2)CC(=O)N([C@@H](C)CO)C[C@@H](C)[C@@H](CN(C)Cc2ccc(Oc4ccccc4)cc2)O3)cc1,inactive
3,COc1ccccc1C#Cc1ccc2c(c1)O[C@@H](CN(C)Cc1ccncc1)[C@@H](C)CN([C@@H](C)CO)S2(=O)=O,inactive
4,C[C@H]1CCCCO[C@@H](CN(C)S(=O)(=O)c2cccs2)[C@@H](C)CN([C@@H](C)CO)C(=O)c2cc(NC(=O)NC3CCCCC3)ccc2O1,inactive
5,CC1(C)OC(=O)C2(C(=O)O1)[C@@H](c1ccc(-c3ccc(-c4ccc(O)cc4)cc3)cc1)CC(=O)C[C@H]2c1ccccc1,inactive
6,CCc1nc2ccc(C(=O)N3CCN(S(=O)(=O)CC)CC3)cn2c1N(C)C(=O)c1cccc(OC)c1,inactive
7,O=C(C[C@H]1CC[C@H]2[C@@H](COC[C@@H](O)CN2S(=O)(=O)c2ccccc2)O1)N1CCc2ccccc2C1,inactive
8,C[C@@H]1CN([C@@H](C)CO)C(=O)c2cc(NC(=O)Nc3ccc(F)cc3)ccc2O[C@@H](C)CCCCO[C@@H]1CN(C)S(=O)(=O)c1ccccc1,inactive
9,CC(C)NC(=O)N1Cc2cc(C(=O)NC3CCCCC3)nc(-c3cccc(-c4cccnc4)c3)c2[C@@H]1CCO,inactive
10,COc1ccc(NC(=O)N(C)C[C@@H]2OCc3cnnn3CCCC(=O)N([C@H](C)CO)C[C@@H]2C)c(OC)c1,inactive
11,COc1cc2c(=O)c(-c3ccc4c(c3)OCO4)coc2c2c1OC(C)(C)C=C2,inactive
12,C[C@H]1CN([C@@H](C)CO)C(=O)Cc2cc(NC(=O)Cc3cn(C)c4ccccc34)ccc2O[C@@H]1CN(C)Cc1ccc(C(=O)Nc2ccccc2N)cc1,inactive
13,C=C(C)C1CCC2(CO)CCC3(C)C(CCC4C5(C)CCC(O)C(C)(C)C5CCC43C)C12 (stereo not given),active
14,C[C@@H]1CN([C@@H](C)CO)C(=O)Cc2cc(NC(=O)Nc3ccc4c(c3)OCO4)ccc2O[C@H]1CN(C)Cc1ccc(Cl)c(Cl)c1,inactive
15,C[C@@H]1CN([C@H](C)CO[Si](C)(C)C(C)(C)C)C(=O)c2cc(NC(=O)C3CCCCC3)ccc2O[C@H]1CN(C)C(=O)c1ccc(Cl)cc1,inactive
16,CS(=O)(=O)O.CSc1ccc2c(c1)C(N1CCN(C)CC1)Cc1ccccc1S2 (stereo not given),active
17,C[C@H](CO)N1C[C@H](C)[C@H](CN(C)Cc2ccc(Cl)c(Cl)c2)Oc2ccc(NC(=O)Nc3ccc(C(F)(F)F)cc3)cc2CC1=O,active
18,CN(C)Cc1cn(CC[C@@H]2CC[C@H](N)[C@H](CO)O2)nn1,inactive
19,CC(C)NC(=O)Nc1ccc2c(c1)CC(=O)N([C@@H](C)CO)C[C@H](C)[C@@H](CN(C)S(=O)(=O)c1ccc(Cl)cc1)O2,inactive
20,C[C@@H]1CN([C@H](C)CO)C(=O)Cc2cc(NC(=O)CCC(F)(F)F)ccc2O[C@H]1CN(C)Cc1ccc(-c2ccccc2)cc1,inactive
21,C[C@H]1CCCCO[C@H](CN(C)Cc2ccc(C(F)(F)F)cc2)[C@@H](C)CN([C@@H](C)CO)C(=O)c2cc(NS(=O)(=O)c3ccc(F)cc3)ccc2O1,inactive
22,C[C@H]1CN([C@@H](C)CO)C(=O)c2cc(NC(=O)Nc3ccccc3)ccc2O[C@H]1CN(C)Cc1ccc(-c2ccccc2)cc1,inactive

row,Compound,cytotoxicity call
1,COc1ccc(S(=O)(=O)N(C)C[C@H]2OCCCC[C@@H](C)Oc3ccc(NC(=O)Nc4ccc(C(F)(F)F)cc4)cc3C(=O)N([C@H](C)CO)C[C@H]2C)cc1,inactive
2,OCc1ccccc1-c1ccccc1,inactive
3,C[C@H]1CN([C@@H](C)CO)C(=O)c2cc(NS(=O)(=O)c3ccc(Cl)cc3)ccc2O[C@@H]1CN(C)Cc1ccc(-c2ccccc2)cc1,inactive
4,O=C(C[C@@H]1C=C[C@H](NC(=O)CN2CCOCC2)[C@@H](CO)O1)NC1CCCCC1,inactive
5,CCN(CC)C(=O)[C@@H]1C[C@@H](N)CN1S(=O)(=O)N1CCCCCC1,inactive
6,C[C@H](CO)N1C[C@H](C)[C@H](CN(C)Cc2ccc(C(F)(F)F)cc2)OCCCC[C@H](C)Oc2ccc(NC(=O)Nc3ccc(F)cc3)cc2C1=O,inactive
7,COC(=O)CCC(C)C1CCC2C3C(O)CC4CC(O)CCC4(C)C3CC(O)C12C (stereo not given),inactive
8,O=C(C[C@H]1CC[C@@H](NS(=O)(=O)c2ccccc2)[C@H](CO)O1)NCc1ccncn1,inactive
9,C[C@@H]1CN([C@@H](C)CO)S(=O)(=O)c2ccc(C#CCN(C)C)cc2O[C@@H]1CN(C)Cc1ccncc1,inactive
10,COc1ccc(S(=O)(=O)Nc2ccc3c(c2)CC(=O)N([C@H](C)CO)C[C@@H](C)[C@H](CN(C)Cc2ccc(Oc4ccccc4)cc2)O3)cc1,active
11,C[C@@H]1CN([C@@H](C)CO)C(=O)Cc2cc(NS(=O)(=O)c3ccccc3)ccc2O[C@H]1CN(C)Cc1ccc(Oc2ccccc2)cc1,inactive
12,C[C@H]1CN([C@@H](C)CO)C(=O)c2cc(C#CCN(C)C)cnc2O[C@@H]1CN(C)C(=O)c1cnccn1,inactive
13,C[C@H](CO)N1C[C@H](C)[C@@H](CN(C)C(=O)c2ccc3c(c2)OCO3)Oc2cc(-c3cncnc3)ccc2S1(=O)=O,inactive
14,CCC(=O)N[C@@H]1CC[C@H](CC(=O)OC)O[C@@H]1CO,inactive
15,C[C@@H]1CN([C@@H](C)CO)C(=O)c2cc(NS(=O)(=O)c3cccs3)ccc2O[C@@H](C)CCCCO[C@H]1CN(C)Cc1ccccc1,inactive
16,C[C@@H]1CN([C@H](C)CO)C(=O)c2cc(NS(=O)(=O)c3ccccc3)ccc2O[C@@H](C)CCCCO[C@@H]1CN(C)Cc1ccc(Cl)c(Cl)c1,active
17,CCCc1cc(=O)n2ncnc2[nH]1,inactive
18,C[C@@H]1CN([C@H](C)CO)C(=O)c2cc(NS(=O)(=O)c3ccc(Cl)cc3)ccc2O[C@@H]1CN(C)Cc1ccc(-c2ccccc2)cc1,active
19,COc1ccc(S(=O)(=O)Nc2cccc3c2O[C@@H](CN(C)S(=O)(=O)c2c(C)noc2C)[C@H](C)CN([C@H](C)CO)C3=O)cc1,inactive
20,Cc1noc(C)c1NC(=O)N(C)C[C@@H]1Oc2ccc(NS(=O)(=O)c3cn(C)cn3)cc2C(=O)N([C@H](C)CO)C[C@@H]1C,inactive
21,COc1ccc([Si](C)(C)[C@@H]2[C@@H](CCn3cc([C@H](O)c4ccccc4)nn3)O[C@]3(C(=O)N(Cc4cccc(N5CCOC5=O)c4)c4ccccc43)[C@H]2C)cc1,inactive
22,COc1ccc(NC(=O)N(C)C[C@@H]2Oc3ccc(NC(=O)CCCCCC(=O)Nc4ccccc4N)cc3C(=O)N([C@H](C)CO)C[C@@H]2C)cc1,inactive

row,Compound,cytotoxicity call
1,NC(=O)CNC(=O)c1cccc(Cl)c1,inactive
2,Cc1ccc(S(=O)(=O)Nc2ccc3c(c2)C(=O)N([C@H](C)CO)C[C@H](C)[C@H](CN(C)Cc2ccc(C(F)(F)F)cc2)O3)cc1,inactive
3,C[C@@H]1CN([C@@H](C)CO)C(=O)Cc2cc(NC(=O)Nc3ccc(C(F)(F)F)cc3)ccc2O[C@H]1CN(C)C(=O)NC1CCCCC1,inactive
4,CC(=O)OCC(=O)C1(O)CCC2C3CCC4CC(O)CCC4(C)C3C(=O)CC21C (stereo not given),inactive
5,NC(=O)C1N=CN([C@@H]2O[C@H](CO)[C@@H](O)[C@H]2O)C1=O (stereo not given in full),inactive
6,COc1ccc(S(=O)(=O)Nc2ccc3c(c2)C(=O)N([C@H](C)CO)C[C@H](C)[C@H](CN(C)Cc2ccc(Cl)c(Cl)c2)O3)cc1,inactive
7,CCCNC(=O)N1C[C@@H](O)COC[C@@H]2O[C@@H](CC(=O)N3CCOCC3)CC[C@H]21,inactive
8,C[C@H]1O[C@@H](O[C@H]2[C@@H](O)C[C@H](O[C@H]3[C@@H](O)C[C@H](O[C@H]4CC[C@@]5(C)[C@H](CC[C@@H]6[C@@H]5C[C@@H](O)[C@@]5(C)[C@@H](C7=CC(=O)OC7)CC[C@]65O)C4)O[C@@H]3C)O[C@@H]2C)C[C@H](O)[C@@H]1O,active
9,Cc1ccc(S(=O)(=O)Nc2ccc3c(c2)C(=O)N([C@@H](C)CO)C[C@H](C)[C@@H](CN(C)Cc2ccc(C(F)(F)F)cc2)O3)cc1,inactive
10,C[C@@H]1CN([C@@H](C)CO)C(=O)Cc2cc(NS(=O)(=O)c3ccccc3)ccc2O[C@@H]1CN(C)CC1CC1,inactive
11,COCCCN1C(=O)[C@@]2(Cc3ccccc31)c1ccccc1C(=O)N(Cc1ccccc1)[C@H]2c1ccc(CO)cc1,inactive
12,COc1ccccc1CN(C)C[C@@H]1OCc2ccccc2-c2c(n(C)c3ccccc23)C(=O)N([C@@H](C)CO)C[C@@H]1C,inactive
13,COc1cccc(S(=O)(=O)N(C)C[C@H]2Oc3ncc(C#CC(C)C)cc3C(=O)N([C@H](C)CO)C[C@H]2C)c1,inactive
14,C[C@H]1CCCCO[C@H](CN(C)C(=O)C2CCCCC2)[C@@H](C)CN([C@@H](C)CO)C(=O)c2cc(NC(=O)Nc3cccc4ccccc34)ccc2O1,inactive
15,C[C@@H]1CN([C@@H](C)CO)S(=O)(=O)c2ccc(-c3cncnc3)cc2O[C@@H]1CN(C)C(=O)Cc1cccnc1,inactive
16,C[C@H]1CN([C@@H](C)CO)C(=O)Cc2cc(NS(=O)(=O)c3cn(C)cn3)ccc2O[C@H]1CN(C)S(=O)(=O)c1ccc(Cl)cc1,inactive
17,C[C@H]1CN([C@@H](C)CO)C(=O)Cc2cc(NC(=O)Nc3ccc(F)cc3)ccc2O[C@H]1CN(C)Cc1ccc(C(=O)Nc2ccccc2N)cc1,active
18,C[C@H]1O[C@@H](O[C@H]2[C@@H](O)C[C@H](O[C@H]3[C@@H](O)C[C@H](O[C@H]4CC[C@@]5(C)[C@H](CC[C@@H]6[C@@H]5CC[C@]5(C)[C@@H](C7=CC(=O)OC7)CC[C@]65O)C4)O[C@@H]3C)O[C@@H]2C)C[C@H](O)[C@@H]1O,active
19,C[C@@H]1CN([C@@H](C)CO)C(=O)c2cc(NC(=O)Nc3ccc(C(F)(F)F)cc3)ccc2O[C@@H](C)CCCCO[C@H]1CN(C)S(=O)(=O)c1cn(C)cn1,inactive
20,C[C@@H]1CN([C@H](C)CO)C(=O)c2cc(NC(=O)Nc3ccc(F)cc3)ccc2O[C@@H]1CN(C)Cc1ccc(-c2ccccc2)cc1,active
21,CC[C@H](C)[C@H]1O[C@]2(C=C[C@@H]1C)C[C@@H]1C[C@@H](C/C=C(\C)[C@@H](O[C@H]3C[C@H](OC)[C@@H](O[C@H]4C[C@H](OC)[C@@H](NC(C)=O)[C@H](C)O4)[C@H](C)O3)[C@@H](C)/C=C/C=C3\CO[C@@H]4[C@H](O)C(C)=C[C@@H](C(=O)O1)[C@]34O)O2,active
